The nature of assay [1]: Tanguay_ZF_120hpf_MORT_legacy: (Legacy) Oregon State University Tanguay Lab 120 Hour Post-fertilization zebrafish Assay for Mortality (AID 2283633). The method, boiled down:
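5D WT zebrafish, chorion removed 4 hpf; 1 embryo/well from 6 hpf; static exposure to 120 hpf, 28C, dark, sealed. Final DMSO 0.64%. Readout: binary mortality, brightfield, 24 + 120 hpf; DMSO as negative control.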

Assay [2] is described as follows: Tanguay_ZF_120hpf_EYE_legacy: (Legacy) Oregon State University Tanguay Lab 120 Hour Post-fertilization zebrafish Assay for Eye Malformation (AID 2283636). Put shortly: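 Static waterborne exposure of dechorionated zebrafish embryos (strain Tropical 5D), 6 to 120 hpf, sealed plates at 28C, 0.64% DMSO vehicle. Eye malformation is scored as a binary endpoint, with gain of signal analysed relative to DMSO.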

Assay [3] in a line: Tanguay_ZF_120hpf_OTIC_legacy: (Legacy) Oregon State University Tanguay Lab 120 Hour Post-fertilization zebrafish Assay for Otic Vesicle Malformation (AID 2283639). Put shortly:
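Statically exposed wild-type 5D zebrafish embryos, kept sealed and dark at 28C through 120 hours post fertilization, were examined by brightfield microscopy for otic vesicle defects. Responses were recorded as present or absent and analysed relative to DMSO.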

Assay [4] can be described thus: Tanguay_ZF_120hpf_BRAI_legacy: (Legacy) Oregon State University Tanguay Lab 120 Hour Post-fertilization zebrafish Assay for Brain Malformation (AID 2283641). Put shortly:
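Wild-type 5D larvae, static waterborne exposure to 120 hpf, 28C, 0.64% v/v DMSO. Brightfield scoring of brain defects, binary; dead embryos excluded. Positive ctrl 5uM trimethyltin chloride.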

Assay [5] is described as follows: Tanguay_ZF_120hpf_CFIN_legacy: (Legacy) Oregon State University Tanguay Lab 120 Hour Post-fertilization zebrafish Assay for Caudal Fin Malformation (AID 2283649). The method, boiled down:
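Binary presence or absence of caudal fin malformation at 120 hpf, read by brightfield microscopy, with DMSO as baseline. Larvae came from 5D wild-type embryos exposed statically from 6 hpf at 28C after pronase dechorionation.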

Assay [6] is described as follows: Tanguay_ZF_120hpf_PIG_legacy: (Legacy) Oregon State University Tanguay Lab 120 Hour Post-fertilization zebrafish Assay for Pigmentation Malformation (AID 2283650). Put shortly:
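Endpoint is incidence of abnormal pigmentation at 120 hpf in dechorionated 5D zebrafish exposed singly from 6 hpf at 28C, DMSO vehicle at 0.64%. Embryos dying by 24 or 120 hpf are excluded from scoring.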

The nature of assay [7]: Tanguay_ZF_120hpf_CIRC_legacy: (Legacy) Oregon State University Tanguay Lab 120 Hour Post-fertilization zebrafish Assay for Circulatory Malformation (AID 2283651). The method, boiled down:
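Embryos are dechorionated at 4 hpf, plated one per well at 6 hpf, then held under static exposure at 28C until 120 hpf. Malformations are recorded as binary calls; mortality excludes other endpoints.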

The nature of assay [8]: Tanguay_ZF_120hpf_SWIM_legacy: (Legacy) Oregon State University Tanguay Lab 120 Hour Post-fertilization zebrafish Assay for Swim Bladder Malformation (AID 2283654).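 Note: swim bladder malformation in each larva scored yes or no under brightfield.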 Put shortly: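 Static waterborne exposure of single dechorionated Tropical 5D zebrafish embryos, 6–120 hpf, 28C, 0.64% DMSO final. Read-out: swim bladder malformation, present/absent, relative to DMSO negative control; trimethyltin chloride 5uM served as positive control.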

Assay [9] in a line: Tanguay_ZF_120hpf_TRUN_legacy: (Legacy) Oregon State University Tanguay Lab 120 Hour Post-fertilization zebrafish Assay for Truncated Body (AID 2283655). Put shortly: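 Truncated body is recorded as a binary endpoint at 120 hpf by brightfield imaging of wild-type 5D larvae. Exposure runs statically from 6 hpf at 28C with 0.64% DMSO; embryos dying earlier are not scored.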
The nature of assay [10]: Tanguay_ZF_120hpf_YSE_legacy: (Legacy) Oregon State University Tanguay Lab 120 Hour Post-fertilization zebrafish Assay for Yolk Sac Edema (AID 2283634).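 For AC50: actives raise the incidence of yolk sac edema above the DMSO baseline.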 The method, boiled down:
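Dechorionate (pronase, 4 hpf) → place one 6 hpf embryo per well → static compound exposure, sealed and foil-covered, 28C, to 120 hpf → record yolk sac edema as present or absent. Final DMSO 0.64%.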

Assay [11] in a line: Tanguay_ZF_120hpf_SNOU_legacy: (Legacy) Oregon State University Tanguay Lab 120 Hour Post-fertilization zebrafish Assay for Snout Malformation (AID 2283637). Put shortly:
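Dechorionated zebrafish, individually housed from 6 hpf in covered, sealed wells at 28C with 0.64% DMSO vehicle, were examined at 120 hpf for snout malformation. Responses were binary and analysed positive-direction relative to DMSO.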

A short description of assay [12]: Tanguay_ZF_120hpf_JAW_legacy: (Legacy) Oregon State University Tanguay Lab 120 Hour Post-fertilization zebrafish Assay for Jaw Malformation (AID 2283638).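 For AC50: active means more embryos with jaw malformation than DMSO controls.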 Put shortly:
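Steps: dechorionate 4 hpf embryos (pronase); plate 1/well at 6 hpf; add test chemical, 0.64% DMSO final; seal, cover, hold at 28C statically to 120 hpf; score jaw defect presence/absence microscopically. Dead embryos not scored.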

A short description of assay [13]: Tanguay_ZF_120hpf_PE_legacy: (Legacy) Oregon State University Tanguay Lab 120 Hour Post-fertilization zebrafish Assay for Pericardial Edema (AID 2283640).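 For AC50: potency for increased incidence of pericardial edema versus DMSO baseline.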 The method, boiled down:
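Embryos from wild-type 5D adults were staged, then dosed in 0.64% DMSO. They were kept sealed in the dark at 28C until 120 hpf. Pericardial edema was then recorded as present or absent.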

A short description of assay [14]: Tanguay_ZF_120hpf_SOMI_legacy: (Legacy) Oregon State University Tanguay Lab 120 Hour Post-fertilization zebrafish Assay for Somite Malformation (AID 2283647). Put shortly: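 Read-out: presence or absence of somite malformation in 120 hpf larvae, gain-of-signal relative to DMSO baseline. Embryos lacked chorion (pronase, 4 hpf) and were exposed statically from 6 hpf at 28C; dead larvae not scored.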

A short description of assay [15]: Tanguay_ZF_120hpf_PFIN_legacy: (Legacy) Oregon State University Tanguay Lab 120 Hour Post-fertilization zebrafish Assay for Pectoral Fin Malformation (AID 2283648).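 Note: each larva judged yes or no for fin defect by brightfield with dead larvae skipped.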 The method, boiled down:
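Scoring of pectoral fin malformation was binary, made at 120 hpf on larvae exposed statically from 6 hpf after enzymatic chorion removal. Activity was fitted upward relative to DMSO controls at 0.64% (vol/vol).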

Read-out in assay [16]: solute carrier (SLC22A6), SLC22A6 (gene 9356)
Description: LTEA_HepaRG_SLC22A6: Life Technologies and Expression Analysis (LTEA) Assay for solute carrier (SLC22A6) using HepaRG (AID 2283653; active = hit-call score of the fitted dose curve at least 0.9, where 1 is the maximum; inactive = score below 0.9). To be noted: mRNA level, 48 h; actives raise or lower the signal. Put shortly: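 Read-out is SLC22A6 transcript level by qRT-PCR, normalised to three housekeeping genes and fitted for gain or loss relative to 0.5% DMSO vehicle. Human HepaRG cells received chemicals at up to 100 uM for 48 h.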

A short description of assay [17]: Tanguay_ZF_120hpf_NC_legacy: (Legacy) Oregon State University Tanguay Lab 120 Hour Post-fertilization zebrafish Assay for Notochord and Tail Malformation (AID 2283656). The method, boiled down:
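Binary scoring of notochord distortion by brightfield microscopy; embryos dying were not scored. Wild-type Tropical 5D embryos, chorion removed, exposed singly and statically from 6 to 120 hpf, 28C, sealed, 0.64% DMSO.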

Read-out in assay [18]: solute carrier (SLC10A1), SLC10A1 (gene 6554)
The assay can be described thus: LTEA_HepaRG_SLC10A1: Life Technologies and Expression Analysis (LTEA) Assay for solute carrier (SLC10A1) using HepaRG (AID 2283657; active = hit-call score of the fitted dose curve at least 0.9, where 1 is the maximum; inactive = score below 0.9). As to conditions: mRNA level, 48 h; actives raise or lower the signal. Put shortly:
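Cryopreserved HepaRG cells are thawed, plated and cultured 48 h; medium is then switched to serum-free induction medium and chemicals added (8 points, max 100 uM, 0.5% DMSO). After 48 h, RNA is isolated and SLC10A1 quantified by qRT-PCR.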

A short description of assay [19]: Tanguay_ZF_120hpf_AXIS_legacy: (Legacy) Oregon State University Tanguay Lab 120 Hour Post-fertilization zebrafish Assay for Body Axis Malformation (AID 2283635). The method, boiled down:
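Chorion is removed with pronase at 4 hpf, then single 6 hpf embryos are dosed (final DMSO 0.64%) and held statically at 28C in sealed, foil-covered plates. At 120 hpf body axis malformation is recorded as present or absent.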

Our source for the outcome and AC50 values is PubChem BioAssay (EPA / NIEHS).

Records with an inconclusive call do not appear. Calls of active or inactive are those of the source. Rule for the calls, unless noted: active = hit-call score of the fitted dose curve at least 0.9, where 1 is the maximum; inconclusive = response in the unintended direction; inactive = score below 0.9.

For orientation: AC50 means the concentration giving half of the maximal activity seen.

As to `Oc1ccccc1Cl`, the molecule was classed as inactive in assay [1], in [2], in [3], in [4], in assay [5] and in assay [6]. For the same molecule, the call in assay [7], in [8] and in [9] was inactive.
For `C[C@]12C=CC3=C4CCC(=O)C=C4CC[C@H]3[C@@H]1CC[C@@H]2O`, the molecule was classed as inactive in assay [1], in [3], in assay [14], in assay [15], in [5] and in assay [6]. Moreover, the molecule was called inactive in assay [7], in assay [16], in assay [8], in [9] and in assay [17]. Moreover, the AC50 was 48.8 µM (active) in assay [10]; 27.1 µM (active) in assay [2]; 43.3 µM (active) in assay [11]; 30.5 µM (active) in assay [12]; 29.9 µM (active) in assay [13]; 27.1 µM (active) in [4]. Moreover, in [18], the AC50 was 16.1 µM (active).
For `Clc1ccc(Cl)c(Cl)c1`, the molecule was called inactive in assay [10], in assay [19], in assay [2], in [12], in assay [13] and in assay [4]. Moreover, the molecule was classed as inactive in assay [14], in assay [15], in [5], in assay [6], in [7] and in assay [8]. In addition, the molecule was called inactive in [17].
For the molecule `CCCCCCCCOC(=O)c1ccc(C(=O)OCCCCCCCC)c(C(=O)OCCCCCCCC)c1`, the outcome in assay [1], in assay [10], in [19], in assay [11], in assay [3] and in [13] was inactive. The molecule was classed as inactive in assay [4], in assay [14], in assay [15], in [5], in [6] and in assay [7]. Moreover, the molecule was called inactive in assay [8], in assay [9] and in assay [17].
For the molecule `C[N+](C)(C)CC1CO1` (stereo unspecified), the molecule was called inactive in assay [1], in [10], in [12], in assay [3], in assay [13] and in [4]. The outcome in assay [14], in [5], in [6], in [8], in assay [9] and in [17] was inactive.
In the case of `O=[N+]([O-])c1ccc(Oc2ccc(Cl)cc2Cl)cc1`, the outcome in [1], in assay [10], in assay [19], in assay [2], in [3] and in assay [4] was inactive. The molecule was classed as inactive in assay [14], in assay [15], in [5], in assay [8] and in assay [9].
With `C=CCc1ccc2c(c1)OCO2`, the molecule was called inactive in assay [1], in assay [10], in assay [19], in assay [2], in assay [11] and in assay [12]. For the same molecule, the molecule was classed as inactive in assay [4], in assay [14], in assay [15], in assay [5], in [6] and in [8]. The molecule was called inactive in assay [9] and in [17].
On to `CC(C)(C)OOC(C)(C)CCC(C)(C)OOC(C)(C)C`, for which the call in assay [1], in assay [10], in assay [2], in assay [11], in assay [12] and in assay [13] was inactive. Moreover, the molecule was called inactive in assay [4], in [15], in assay [5], in assay [6], in assay [7] and in assay [8]. Also, the molecule was classed as inactive in assay [9] and in assay [17].
Turning to `CC(C)(C)OOC(=O)c1ccccc1`, the call in assay [1], in [10], in assay [19], in assay [2], in assay [12] and in [3] was inactive. Besides, the outcome in assay [4], in [14], in assay [15], in [5], in assay [6] and in [7] was inactive. Further, the molecule was called inactive in assay [8] and in [9].
With `Cc1ccc(N)c(N)c1`, the outcome in assay [1], in assay [10], in assay [19], in [2], in [11] and in assay [3] was inactive. Also, the call in [13], in [4], in [14], in assay [15], in assay [5] and in [6] was inactive. For the same molecule, the outcome in [7], in assay [8], in [9] and in assay [17] was inactive.
For `Cc1ccc(N)cc1`, the outcome in assay [1], in assay [10], in assay [2], in assay [11], in [12] and in [3] was inactive. The call in assay [13], in [4], in assay [14], in assay [15], in assay [5] and in [6] was inactive. For the same molecule, the molecule was classed as inactive in assay [7], in [8], in [9] and in assay [17].
As for `Clc1ccc(C(c2ccc(Cl)cc2)C(Cl)(Cl)Cl)cc1`, the call in [1], in assay [10], in [19], in [11], in assay [12] and in [3] was inactive. Also, the molecule was classed as inactive in assay [13], in [14], in assay [15], in assay [5], in assay [6] and in assay [7]. For the same molecule, the molecule was called inactive in [8], in assay [9] and in assay [17].
With `ClCCOCCCl`, the molecule was called inactive in assay [1], in assay [19], in [11], in assay [12], in [13] and in assay [4]. In addition, the result in assay [14], in assay [15], in assay [5], in assay [6], in [7] and in [8] was inactive. Moreover, the outcome in assay [9] and in assay [17] was inactive.
